# Screens (PubChem)
# Sampled rows, rich in hits. Any-hit rate of the full collection: about 3.1%.
# BoNT F protease: inhibitors of Botulinum neurotoxin F light chain protease. Multiplex microsphere protease cleavage assay, flow cytometry. inhibition, % at 10 µM. 360,000 tested, 0.22% active. AID 588497; in the data active = inhibition above about 35%, passing the limit was not always enough; inconclusive = no clear call, values can overlap the other calls; also: plate controls were buffer without enzyme for full effect and enzyme alone for no effect
# BoNT-A LC inh2: blocks Botulinum neurotoxin A light chain protease; multiplex microsphere protease substrate cleavage, flow cytometry; inhibition, % at 10 µM; 360,000 tested, 0.17% active; AID 588499; also: plate controls were buffer without enzyme for full effect and enzyme alone for no effect
# Autofluor counter: flagged as autofluorescent in microsphere protease counterscreen. compound autofluorescence counterscreen, microsphere flow cytometry; active compounds read high. fluorescence intensity (concentration not given with the values). 360,000 tested, 3.1% active; in the data active = fluorescence intensity above about 16000; inconclusive = no clear call, values can overlap the other calls
# Anthrax LF inh2: inhibitors of Bacillus anthracis lethal factor protease; multiplex microsphere protease cleavage assay, LF; AID 588501; 360,000 tested, 0.12% active; P15917; inhibition, % at 10 µM; also: plate controls were buffer without enzyme for full effect and enzyme alone for no effect
# Target sequence (P15917 whole entry, looked up): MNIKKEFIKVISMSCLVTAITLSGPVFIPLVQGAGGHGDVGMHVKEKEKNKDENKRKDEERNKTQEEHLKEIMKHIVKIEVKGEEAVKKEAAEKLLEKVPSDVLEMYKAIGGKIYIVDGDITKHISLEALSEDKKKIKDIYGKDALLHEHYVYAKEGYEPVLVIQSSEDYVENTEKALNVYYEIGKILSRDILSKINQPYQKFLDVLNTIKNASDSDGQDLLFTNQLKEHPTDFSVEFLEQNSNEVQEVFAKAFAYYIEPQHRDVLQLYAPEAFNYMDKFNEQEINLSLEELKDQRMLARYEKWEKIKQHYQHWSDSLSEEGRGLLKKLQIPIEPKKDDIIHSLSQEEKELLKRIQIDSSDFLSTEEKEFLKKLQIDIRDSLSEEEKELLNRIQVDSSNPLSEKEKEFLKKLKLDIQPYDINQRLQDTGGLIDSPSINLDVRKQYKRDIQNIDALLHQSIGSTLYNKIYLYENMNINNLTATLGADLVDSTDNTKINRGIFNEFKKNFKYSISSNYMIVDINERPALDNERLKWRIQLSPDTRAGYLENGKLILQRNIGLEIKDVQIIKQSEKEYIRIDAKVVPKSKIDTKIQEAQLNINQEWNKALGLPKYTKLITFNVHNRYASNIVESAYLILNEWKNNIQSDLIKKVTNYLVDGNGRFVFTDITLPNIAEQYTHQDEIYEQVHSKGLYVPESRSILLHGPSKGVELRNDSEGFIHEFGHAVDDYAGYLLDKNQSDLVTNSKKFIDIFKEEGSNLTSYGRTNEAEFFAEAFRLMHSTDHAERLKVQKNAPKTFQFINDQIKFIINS
# PriA SSB inh: blocks PriA binding to SSB C-terminal tail; AID 1272365; inhibition, % at 33 µM; AlphaScreen SSBct-PriA binding, biotinylated peptide; 430,000 tested, 0.6% active; in the data active = inhibition mostly above about 37%, no sharp cut-off; inactive = mostly below about 20%;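 also: plate controls were negative control peptide for no effect and reference peptide for full effect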
# * marks the source's active call; other numbers are inactive results; ? = inconclusive; nt = not tested or not shown. Rule as the data show it, unless noted: active = inhibition above about 30%; inconclusive = no clear call, values can overlap the other calls; inactive = below that.
SMILES,BoNT F protease,BoNT-A LC inh2,Autofluor counter,Anthrax LF inh2,PriA SSB inh
Cc1ccc2nc(Cl)c(C=O)cc2c1,nt,nt,nt,nt,7
O=C(NN=Cc1ccoc1)c1ccccc1O,nt,nt,nt,nt,-7
O=C(CCC(=O)Nc1ccccc1Cl)NNC(=O)c1ccco1,0,0,2182,0,-9
CC(NC(=O)c1ccc(C(C)(C)C)cc1)C(=O)O (stereo not drawn),4,4,21690*,1,8
COc1cc([N+](=O)[O-])ccc1NC(=O)c1ccc([N+](=O)[O-])o1,nt,nt,nt,nt,7
CCN1CCCC1CN=Cc1c(O)n(-c2ccccc2)c(=O)c2ccccc12 (stereo not drawn),4,?,27436*,4,1
O=C(Cc1cc(=O)[nH]c(SCc2cccc(Cl)c2)n1)NCCc1ccc(F)cc1,nt,nt,nt,nt,-11
CC(C)CC(=O)NC(N)=Nc1nc2ccccc2o1,nt,nt,nt,nt,-11
COCCn1c(-c2ccc(OC)cc2)c(-c2ccc(OC)cc2)oc1=O,5,-5,3816,5,15
O=C(Cn1ncccc1=O)NCC1CCCN(c2nccs2)C1 (stereo not drawn),nt,nt,nt,nt,-3
Cc1ccc(NC(=O)Cc2nnc(SCC(=O)NC3CCCC3)n2C)cc1,2,0,5137,2,-5
CC(=O)N1C(=O)C(=C2C=C(C)OC(C)=C2)c2ccccc21,4,0,23162*,-1,-6
O=C(O)CNS(=O)(=O)c1ccc(F)cc1,0,0,21439*,1,-13
Cn1nc(-c2ccc(N3CCOCC3)c(NS(=O)(=O)c3ccccc3)c2)c2ccccc2c1=O,-5,-7,22480*,-1,8
Cc1ccc(NC(=O)c2noc3c2CCCCC3)cc1,-1,1,22657*,0,-10
O=C(NCCC(O)C1CCOCC1)NC1CCCCC1 (stereo not drawn),nt,nt,nt,nt,1
COc1ccccc1N1CCN(Cc2cc(C)c(C)cc2O)CC1,-18,-1,4690,-4,4
Cc1cccnc1NC1(C(F)(F)F)N=C(c2ccccc2)NC1=O (stereo not drawn),-1,1,20365*,-2,9
Cc1cccc2nc(Cn3c(=O)n(CCC(=O)NCc4ccco4)c(=O)c4sccc43)cc(=O)n12,9,10,20173*,-2,-27
COc1ccccc1N=c1scc(-c2ccc3c(c2)NC(=O)CO3)n1CC1CCCO1 (stereo not drawn),-12,-1,3192,-1,25
c1ccc(Cn2c(NCc3ccco3)nc3ccccc32)cc1,5,?,22272*,3,-5
CC(c1cccs1)N(C(=O)Nc1ccccc1)C1CCCCC1 (stereo not drawn),3,1,21824*,0,3
COc1ccc(NC(=O)C2CCCN(c3ccc(-c4nc(C)no4)cn3)C2)cc1F (stereo not drawn),nt,nt,nt,nt,-20
CN(C)c1nc(-c2ccccn2)nnc1-c1ccccc1,-14,-2,4549,-1,98*
c1ccc(-c2nc(NCc3cccnc3)c3ccccc3n2)cc1,12,1,8068,2,13
SMILES,BoNT F protease,BoNT-A LC inh2,Autofluor counter,Anthrax LF inh2,PriA SSB inh
Cc1ccc(COc2coc(CO)cc2=O)cc1,5,0,5441,-2,4
CCOCC(=O)Nc1nnc(COCC)s1,?,0,2645,0,-9
COCCNC(=O)c1ccccc1NC(=O)COc1ccccc1,4,2,20130*,2,-5
CCC(=O)NCCC(c1ccco1)c1ccccc1OC (stereo not drawn),14,2,4656,2,-11
COc1ccc(-c2c(C#N)c(N)nc3c2CCCC3)cc1OC,1,0,16197*,-1,-16
COc1ccc(NC(=O)Cn2nc(C(F)(F)F)c3c2CCCC3)cc1OC,-7,?,22117*,-2,-5
CC12CN3CC(C)(CN(C1)C3c1ccc(Br)cc1)C2 (stereo not drawn),2,1,22475*,0,-8
CC1(C)CC(=O)C(C(c2cccnc2)C2C(=O)CC(C)(C)CC2=O)C(=O)C1,6,2,22323*,1,-7
CCCS(=O)(=O)N1CCN(C(=O)c2cccc(OC)c2)CC1,16,-1,3563,0,-15
CCN1/C(=C/c2ccc3cc(C)ccc3[n+]2CC)Sc2cc(C)c(C)cc21,-93,49*,8339,-62,40
CCc1ccc(/C=C/C(=O)Nc2ccccc2C(F)(F)F)o1,nt,nt,nt,nt,14
COc1cc(CN2CCC(C(=O)N3CCN(c4ccccc4F)CC3)CC2)cc(OC)c1OC,-3,-1,16517*,-2,-11
Cc1ccc(NC(=O)C(=O)NCC2CCN(Cc3ccccc3)CC2)cc1F,nt,nt,nt,nt,-17
COC(=O)c1ccc2c(=O)n(NC(C)=O)c(=S)[nH]c2c1,-5,-2,23622*,-3,3
O=C(Nc1ccc(-c2nc3ccccc3o2)cc1)C1CCCO1 (stereo not drawn),3,2,19183*,1,-3
CN(CC(=O)Nc1ccncc1)S(=O)(=O)c1ccc(Br)cc1,3,0,7812,-4,-10
COc1ccc(Cl)cc1C(=O)NCC1CCN(c2nccnc2C#N)CC1,nt,nt,nt,nt,-14
O=C(NCCCn1ccnc1)Nc1cc(Cl)cc(Cl)c1,nt,nt,nt,nt,57*
CC(C)CCN1C(=O)CCc2cc(NS(=O)(=O)c3ccc(F)c(Cl)c3)ccc21,nt,nt,nt,nt,-9
CC(NC(=O)c1csc2ccccc12)C1CCCO1 (stereo not drawn),-4,?,16909*,1,-14
CCC(C)(C(=O)NC1CCCCC1)N(Cc1ccco1)C(=O)c1cnccn1 (stereo not drawn),-2,0,16804*,-5,-14
O=S(=O)(NC1CCCC1)c1ccccc1Cl,3,?,20825*,0,-10
O=C(O)COCc1nc2ccccc2[nH]1,-1,-3,25242*,2,-2
COc1cc(NC(=O)c2ccc(F)cc2)ccc1NC(=O)c1cc2ccccc2o1,nt,nt,nt,nt,13
Cc1nnc(NN=Cc2cc([N+](=O)[O-])c(N3CCC(C)CC3)cc2N2CCC(C)CC2)n1N,nt,nt,nt,nt,42*
SMILES,BoNT F protease,BoNT-A LC inh2,Autofluor counter,Anthrax LF inh2,PriA SSB inh
Cc1nnc(Sc2c(N)n(C)c(=O)n(C)c2=O)s1,-3,0,20250*,-7,1
COc1cccc(C2=CC(c3ccc(OC)c(OC)c3OC)n3nnnc3N2)c1 (stereo not drawn),1,0,3295,1,2
CN(C)c1ccc(CN(C(=O)C2COc3ccccc3O2)C2CCS(=O)(=O)C2)cc1 (stereo not drawn),0,0,19479*,-4,20
O=C(NCCCO)C(=O)Nc1ccc2c(c1)N(S(=O)(=O)c1cccs1)CCC2,nt,nt,nt,nt,4
CC(C)(C)n1ncc2c(=O)n(NC(=O)COc3ccc(Cl)cc3Cl)cnc21,nt,nt,nt,nt,2
Cc1cccc(C)c1NC(=O)Cn1nnc(-c2ccc(N3CCOCC3)cc2)n1,-3,-2,20925*,-2,-2
CN(C)c1nc(SCCOC(=O)COc2ccc(Cl)cc2Cl)nc(N(C)C)n1,10,?,7528,-4,-37
